In PubChem BioAssay (NCI):
This is part of a sample that, as a whole, favours compounds with a hit. Of some 79,000 tested, about 15% had one in any assay. Active and inactive are the calls of the source. Rule as the data show it: active = growth inhibition above about 70%; inactive = the rest.

Columns and labels:
[1] = NCI Yeast Anticancer Drug Screen. Data for the mec2-1 strain (AID 157); conditions: S. cerevisiae mec2-1 strain, hits give high values
In short: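 Mutant yeast (mec2-1) grown with compound; growth inhibition relative to vehicle control reported.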

[2] = NCI Yeast Anticancer Drug Screen. Data for the rad14 strain (AID 159);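 also: 0% = growth of vehicle-treated control cultures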; conditions: S. cerevisiae rad14 strain growth inhibition, hits give high values
In short: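 A mutant yeast strain defective in DNA damage repair is treated with compound; inhibition of its growth is scored against untreated, vehicle-exposed cultures.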

[3] = NCI Yeast Anticancer Drug Screen. Data for the sgs1 mgt1 strain (AID 161);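 also: 0% = growth of cultures given vehicle only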; conditions: S. cerevisiae sgs1 mgt1 strain, hits give high values
In short: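 Percent growth inhibition was derived by comparing compound-exposed mutant yeast with vehicle-exposed cultures. The strain carries alterations in DNA damage repair.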

[4] = NCI Yeast Anticancer Drug Screen. Data for the CLN2oe strain (AID 163);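 also: 0% = growth of vehicle-only control cultures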; conditions: S. cerevisiae CLN2oe strain, hits give high values
In short: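 Compounds are applied to yeast harbouring a defined cell-cycle control change; reduced growth compared with vehicle-treated controls gives the value.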

[5] = NCI Yeast Anticancer Drug Screen. Data for the cln2 rad14 strain (AID 165);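 also: 0% = growth equal to vehicle treated cultures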; conditions: S. cerevisiae cln2 rad14 strain, hits give high values
In short: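 Readout is yeast growth inhibition versus vehicle-treated controls, using a strain with cln2 and rad14 alterations exposed to compound.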

[6] = NCI Yeast Anticancer Drug Screen. Data for the bub3 strain (AID 167); conditions: S. cerevisiae bub3 mutant strain, hits give high values
In short: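 Steps: expose the mutant yeast strain to compound; grow alongside vehicle-treated cultures; measure growth; express inhibition against the vehicle cultures.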

[7] = NCI Yeast Anticancer Drug Screen. Data for the wt2 strain (AID 169);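 also: 0% = growth of vehicle-treated yeast cultures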; conditions: S. cerevisiae wt2 strain growth inhibition, hits give high values
In short: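 Against vehicle-treated controls, the growth of yeast exposed to each compound was compared, and the inhibition was recorded.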

[8] = NCI Yeast Anticancer Drug Screen. Data for the sgs1 strain (AID 173);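 also: 0% = growth of vehicle-only control cultures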; conditions: S. cerevisiae sgs1 mutant, hits give high values
In short: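 Each compound was added to cultures of the altered yeast strain. Growth was recorded, and inhibition was derived by comparison with vehicle controls.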

[9] = NCI Yeast Anticancer Drug Screen. Data for the mlh1 rad18 strain (AID 175); conditions: S. cerevisiae mlh1 rad18 strain growth inhibition, hits give high values
In short: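 Genetically defined yeast (DNA repair-deficient) exposed to compounds; growth inhibition determined relative to vehicle.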

[10] = NCI Yeast Anticancer Drug Screen. Data for the rad18 strain (AID 177); conditions: S. cerevisiae rad18 mutant growth inhibition, hits give high values
In short: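 Vehicle-treated cultures served as the baseline for scoring compound-induced growth inhibition in DNA-repair-mutant yeast.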

[11] = NCI Yeast Anticancer Drug Screen. Data for the rad52 strain (AID 147);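 also: 0% = growth of vehicle-treated control cultures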; conditions: S. cerevisiae rad52 mutant growth inhibition, hits give high values
In short: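 The repair-mutant yeast strain was incubated with compounds, then growth was read and inhibition derived relative to vehicle.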

[12] = NCI Yeast Anticancer Drug Screen. Data for the wt1 strain (AID 149);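 also: 0% = growth of vehicle-treated wt1 cultures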; conditions: S. cerevisiae wt1 strain (SPY 50644) growth inhibition, hits give high values
In short: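 Compounds are added to wt1 yeast cultures. Growth is then measured. Inhibition is expressed relative to vehicle-treated controls.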

[13] = NCI Yeast Anticancer Drug Screen. Data for the rad50EPP+ strain (AID 151);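 also: 0% = growth of vehicle-treated control cultures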; conditions: S. cerevisiae rad50 mutant strain, hits give high values
In short: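 Vehicle-normalised growth inhibition; rad50EPP+ yeast strain, altered in DNA damage repair, compound-treated.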

[14] = NCI Yeast Anticancer Drug Screen. Data for the mgt1 strain (AID 153); conditions: S. cerevisiae mgt1 mutant growth inhibition, hits give high values
In short: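 Vehicle-normalized growth inhibition is determined in mgt1 yeast, a strain selected for a defined alteration in DNA repair or cell cycle control.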

[15] = NCI Yeast Anticancer Drug Screen. Data for the rad50 strain (AID 155);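 also: 0% = growth of vehicle-only cultures of the same strain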; conditions: S. cerevisiae rad50 strain growth inhibition, hits give high values
In short: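 Inhibition values express reduced yeast growth in compound-treated cultures relative to vehicle-treated controls.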

[16] = NCI Yeast Anticancer Drug Screen. Data for the mlh1 strain (AID 171);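 also: 0% = growth of vehicle-treated control cultures of the same strain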; conditions: S. cerevisiae mlh1 strain growth inhibition, hits give high values
In short: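 Measured: yeast growth. Reference: vehicle-treated controls. Organism: strain with a defined alteration affecting DNA damage repair or cell cycle control, treated with compound.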

[17] = at 5.0 µM (retest, dose inferred, filed as 0.5)
[18] = at 50.0 µM (retest, dose inferred, filed as 5.0)

Measured: growth inhibition

Cc1[nH]c2ccccc2c1C(c1ccc(N)cc1)c1c(C)[nH]c2ccccc12
inactive: [1]; [17] 4% | [1]; at 11.0 µM -1% | [1]; at 33.0 µM -1% | [1]; at 100.0 µM 45% | [2]; at 1.2 µM 5% | [2]; at 3.7 µM 0% | [2]; at 11.0 µM 0% | [2]; at 33.0 µM 6% | [2]; at 100.0 µM 50% | [3]; [17] 8% | [4]; at 1.2 µM -1% | [4]; at 3.7 µM -3% | [4]; at 11.0 µM -6% | [4]; at 33.0 µM 0% | [4]; at 100.0 µM 25% | [5]; [17] 4% | [5]; [18] 45% | [5]; at 50.0 µM 39% | [6]; at 1.2 µM -3% | [6]; at 3.7 µM -3% | [6]; [17] 0% | [6]; at 11.0 µM -6% | [6]; at 33.0 µM -5% | [6]; at 100.0 µM 38% | [7]; at 1.2 µM -2% | [7]; at 3.7 µM -11% | [7]; at 11.0 µM -10% | [7]; at 33.0 µM -1% | [7]; at 100.0 µM 47% | [8]; at 1.2 µM -12% | [8]; at 3.7 µM -14% | [8]; at 11.0 µM -19% | [8]; at 33.0 µM -5% | [8]; at 100.0 µM 62% | [9]; [17] 6% | [10]; at 1.2 µM 4% | [10]; at 3.7 µM 4% | [10]; at 11.0 µM -1% | [10]; at 33.0 µM 0% | [10]; at 100.0 µM 47%
active: [1]; [18] 94% | [1]; at 50.0 µM 96.4% | [3]; [18] 96% | [3]; at 50.0 µM 98.2% | [6]; [18] 85% | [6]; at 50.0 µM 98.4% | [9]; [18] 96% | [9]; at 50.0 µM 98.5%

O=[N+]([O-])CC(SCc1ccccc1)c1ccc2c(c1)OCO2 (centres undefined)
active: [11]; at 11.0 µM 92% | [11]; at 33.0 µM 99% | [11]; at 100.0 µM 97% | [12]; at 11.0 µM 70% | [12]; at 33.0 µM 98% | [12]; at 100.0 µM 98% | [13]; at 3.7 µM 91% | [13]; at 11.0 µM 97% | [13]; at 33.0 µM 98% | [13]; at 100.0 µM 98% | [14]; at 33.0 µM 97% | [14]; at 100.0 µM 97% | [15]; at 11.0 µM 94% | [15]; at 33.0 µM 98% | [15]; [18] 97% | [15]; at 50.0 µM 90% | [15]; at 100.0 µM 98% | [1]; at 11.0 µM 76% | [1]; at 33.0 µM 98% | [1]; [18] 98% | [1]; at 50.0 µM 91.7% | [1]; at 100.0 µM 98% | [2]; at 11.0 µM 71% | [2]; at 33.0 µM 97% | [2]; at 100.0 µM 97% | [3]; at 50.0 µM 92.7% | [4]; at 33.0 µM 97% | [4]; at 100.0 µM 97% | [5]; [18] 97% | [5]; at 50.0 µM 90.2% | [6]; [17] 89% | [6]; at 11.0 µM 91% | [6]; at 33.0 µM 97% | [6]; [18] 96% | [6]; at 50.0 µM 92.2% | [6]; at 100.0 µM 97% | [7]; at 33.0 µM 97% | [7]; at 100.0 µM 97% | [16]; at 11.0 µM 94% | [16]; at 33.0 µM 98% | [16]; at 100.0 µM 97% | [8]; at 11.0 µM 97% | [8]; at 33.0 µM 100% | [8]; at 100.0 µM 99% | [9]; [17] 73% | [9]; [18] 97% | [9]; at 50.0 µM 89.2% | [10]; at 11.0 µM 79% | [10]; at 33.0 µM 98% | [10]; at 100.0 µM 98%
inactive: [11]; at 1.2 µM 39% | [11]; at 3.7 µM 34% | [12]; at 1.2 µM 23% | [12]; at 3.7 µM 36% | [13]; at 1.2 µM 44% | [14]; at 1.2 µM 9% | [14]; at 3.7 µM 3% | [14]; at 11.0 µM 47% | [15]; at 1.2 µM 41% | [15]; at 3.7 µM 69% | [15]; [17] 30% | [1]; at 1.2 µM -2% | [1]; at 3.7 µM 42% | [1]; [17] 26% | [2]; at 1.2 µM -2% | [2]; at 3.7 µM 36% | [3]; [17] -4% | [3]; [18] 46% | [4]; at 1.2 µM 3% | [4]; at 3.7 µM 5% | [4]; at 11.0 µM 42% | [5]; [17] 15% | [6]; at 1.2 µM -28% | [6]; at 3.7 µM 13% | [7]; at 1.2 µM 1% | [7]; at 3.7 µM 8% | [7]; at 11.0 µM 47% | [16]; at 1.2 µM 17% | [16]; at 3.7 µM 48% | [8]; at 1.2 µM 30% | [8]; at 3.7 µM 54% | [10]; at 1.2 µM 7% | [10]; at 3.7 µM 23%

O=C1Nc2ccc(Cl)c(I)c2C1=O
active: [11]; at 100.0 µM 84% | [13]; at 100.0 µM 79% | [15]; at 100.0 µM 88% | [2]; at 100.0 µM 84% | [6]; [18] 70% | [6]; at 50.0 µM 79% | [6]; at 100.0 µM 90% | [8]; at 100.0 µM 92% | [10]; at 100.0 µM 91%
inactive: [11]; at 1.2 µM 3% | [11]; at 3.7 µM 10% | [11]; at 11.0 µM 7% | [11]; at 33.0 µM 32% | [12]; at 1.2 µM -11% | [12]; at 3.7 µM -13% | [12]; at 11.0 µM -11% | [12]; at 33.0 µM -14% | [12]; at 100.0 µM 45% | [13]; at 1.2 µM 28% | [13]; at 3.7 µM 35% | [13]; at 11.0 µM 44% | [13]; at 33.0 µM 65% | [14]; at 1.2 µM -11% | [14]; at 3.7 µM -13% | [14]; at 11.0 µM -5% | [14]; at 33.0 µM -3% | [14]; at 100.0 µM 59% | [15]; at 1.2 µM -6% | [15]; at 3.7 µM -11% | [15]; [17] -13% | [15]; at 11.0 µM -23% | [15]; at 33.0 µM 26% | [15]; [18] 60% | [15]; at 50.0 µM 35.5% | [1]; at 1.2 µM 2% | [1]; at 3.7 µM 16% | [1]; [17] 3% | [1]; at 11.0 µM 16% | [1]; at 33.0 µM 10% | [1]; [18] 6% | [1]; at 50.0 µM 62.4% | [1]; at 100.0 µM 58% | [2]; at 1.2 µM 8% | [2]; at 3.7 µM -1% | [2]; at 11.0 µM 1% | [2]; at 33.0 µM 11% | [3]; [17] -1% | [3]; [18] 17% | [3]; at 50.0 µM 41.9% | [4]; at 1.2 µM 5% | [4]; at 3.7 µM 21% | [4]; at 11.0 µM -1% | [4]; at 33.0 µM 5% | [4]; at 100.0 µM 47% | [5]; [17] 1% | [5]; [18] 32% | [5]; at 50.0 µM 37.1% | [6]; at 1.2 µM -14% | [6]; at 3.7 µM -5% | [6]; [17] -23% | [6]; at 11.0 µM -4% | [6]; at 33.0 µM 5% | [7]; at 1.2 µM -1% | [7]; at 3.7 µM 0% | [7]; at 11.0 µM 3% | [7]; at 33.0 µM 2% | [7]; at 100.0 µM 52% | [8]; at 1.2 µM 21% | [8]; at 3.7 µM 23% | [8]; at 11.0 µM 26% | [8]; at 33.0 µM 36% | [9]; [17] 0% | [9]; [18] 68% | [9]; at 50.0 µM 67.2% | [10]; at 1.2 µM 28% | [10]; at 3.7 µM 30% | [10]; at 11.0 µM 29% | [10]; at 33.0 µM 41%
